Reference: PubChem BioAssay (NCI)
This is part of a sample that, as a whole, favours compounds with a hit. Of some 83,000 tested, about 20% had one in any assay.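 In brief: 96-well plates, 48 h treatment, single concentration, percent growth endpoint.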 Values without a mark were called inactive. Activity calls are given as the source filed them. Rule for the calls: active = growth percent below 10; inactive = the rest.

What follows are molecules tested on HL-60(TB) leukemia (assay: NCI-60 one-dose screen, 48 h (100 = growth as untreated, 0 = no growth, -100 = all killed)). Conditions: 10 µM unless noted.

Compound	growth
COc1ccc(Nc2nn3c(SCC(=O)c4ccc(C)cc4)nnc3s2)cc1	86%
CCOC(=O)C1=C(C)NC(=O)NC1c1c(Cl)n(-c2ccccc2)c2ccccc12 (stereo not given)	73.4%
COc1cc(C2NC(c3cc(OC)c(OC)c(OC)c3)C(C#N)(C#N)C2(C#N)C#N)cc(OC)c1OC (stereo not given)	89.3%
C=C(C)[C@@H]1CC[C@]2(C)[C@H](CC(=O)N[C@H]3[C@@H]4C[C@](C)(C(=O)OC)CC[C@]4(C)CC[C@]32C)[C@@]1(C)CCC#N	83.1%
Cc1ccc2sc3c(NCCN)nc4ccccc4c3c(=O)c2c1	53.3%
O=NN(Cc1cccnc1)C(=O)NC1CCCCC1	120%
CC(=O)/C(N=Nc1ccc(S(=O)(=O)c2ccc(N=N/C(C(C)=O)=C(/C)O)cc2)cc1)=C(\C)O	88.5%
CC(C)n1nc(C#Cc2cccc(O)c2)c2c(N)ncnc21	-57.9% (active)
CNC(=O)c1cc(Oc2ccc3nc(NC(=O)c4ccc5ncccc5c4)sc3c2)ccn1	87.8%
NC(=O)CC1(c2ccccc2)CCCCC1	98.4%
CN1C(=O)N(C)C2C1NN=c1s/c(=C\c3ccsc3)c(=O)n12 (stereo not given)	5.85% (active)
O=C(Nc1cccc(F)c1)Nc1cccc(Cl)c1	-10.6% (active)
c1cc2c(ccc3[nH]c(-c4ccc5[nH]ncc5c4)c4c(c32)CCCC4)n1	9.65% (active)
CN(Cc1ccccc1)Cc1ccccc1	93.4%
COCC(=O)Oc1cc(-c2ccc(C)cc2C)c(OC(=O)COC)c(-c2ccc(C)cc2C)c1	36.9%
COc1ccc(N(C)c2ncnc3occ(C)c23)cc1	-34.9% (active)
COC(=O)[C@]12CC[C@@H](C)[C@H](C)[C@@H]1C1=CC[C@@H]3[C@@]4(C)C=C(O)C(=O)C(C)=C4CC[C@@]3(C)[C@]1(C)CC2	4.09% (active)
CC(C)(CCN=C(N)Nc1ccccn1)c1ccc(C(F)(F)F)cc1	-52.7% (active)
O=C(Nc1ccc(-n2cc(-c3ccncc3)c(-c3ccc(O)c(Cl)c3)n2)cc1)c1cc(C(F)(F)F)cc(C(F)(F)F)c1	84.4%
O=C(Nc1ccc(OCc2nnc(-c3ccccc3)o2)c(F)c1)Nc1ccc(Cl)c(C(F)(F)F)c1	-19.7% (active)

Compound	growth
COc1cc(OC)c(C(=O)/C=C/c2cccc(OC(C)=O)c2)cc1CC=C(C)C	8.14% (active)
O=C1c2ccccc2NC(c2cn(-c3ccccc3)nc2-c2cccs2)N1Cc1ccccc1 (stereo not given)	-6.57% (active)
CCCCCn1c(C)cc(/C=C\c2ccc3cc(C)ccc3[n+]2C)c1C	-6.41% (active)
CCCCCCN=C(N)CCCCCCCCCCC(N)=NCCCCCC	55.1%
N#Cc1c(-c2ccc(Cl)cc2)n(O)c2ccccc12	-0.349% (active)
CC1C(=O)c2ccccc2CC1C(=O)O (stereo not given)	99.7%
O=C1COc2ccccc2C(=O)N1CCCCNc1ccccc1	-36.5% (active)
COc1cnc2c(c1)C(=O)c1c-2n(CCCN2CCOCC2)c(=O)c2cc(Cl)ccc12	-4.61% (active)
N#Cc1cc(-c2nc3ccccc3s2)c(=O)n(NS(=O)(=O)c2ccccc2)c1N	103%
O=[N+]([O-])c1c(F)cccc1Nc1cccc(F)c1	100%
CN(C)c1ccc2c(c1)OC(N)=C(C#N)C2c1ccc2c(c1)CCCN2C (stereo not given)	5.46% (active)
CCCCCCCCCCCC[n+]1c(C)cc(N)c2ccccc21	-44.4% (active)
Cc1ccc(NC(=O)/C=C/c2ccccc2)c(C(N)=O)c1	-25.5% (active)
CC(=O)OC[C@]12CC[C@@H](/C(C)=N/O)[C@@H]1[C@H]1CC[C@@H]3[C@@]4(C)CCCNC(C)(C)[C@@H]4CC[C@@]3(C)[C@]1(C)CC2	37.7%
COc1cccc(/C=N/N=C(N)N)c1	122%
O=C(CCCNC(=O)c1nc(-c2ccccc2)n(-c2ccccc2)n1)NO	87.9%
Cc1ccc(C)c2c1CCC2=O	134%
COc1ccc(-c2cc(-c3cc(OC)c(OC)c(OC)c3)c(C#N)c(N3CCOCC3)n2)cc1O	-31.8% (active)
Cc1cc(C)c([I+]c2c(C)cc(C)cc2C)c(C)c1	-64.3% (active)
CCOC(=O)CC1CSC(N/N=C/c2ccc(F)c(Br)c2)=N1 (stereo not given)	93.6%
